{
  "source": "paper PMC7862700",
  "about": "“An all-to-all approach to the identification of sequence-specific readers for epigenetic DNA modifications on cytosine”",
  "experiment_in_all_cases": "DAPPL (digital affinity profiling via proximity ligation, sequencing); 10 mM Tris-HCl pH 7.5, 50 mM NaCl, 1 mM DTT, 4% glycerol, room temperature, 30 min; GST-TFs on glutathione beads, 16-mer random dsDNA library, 0.1% formaldehyde crosslink after washing; high values mean tight binding",
  "key": {"[1]": {"target": "T1, FEV (Homo sapiens, UniProt Q99581 1-238)", "T1 sequence": "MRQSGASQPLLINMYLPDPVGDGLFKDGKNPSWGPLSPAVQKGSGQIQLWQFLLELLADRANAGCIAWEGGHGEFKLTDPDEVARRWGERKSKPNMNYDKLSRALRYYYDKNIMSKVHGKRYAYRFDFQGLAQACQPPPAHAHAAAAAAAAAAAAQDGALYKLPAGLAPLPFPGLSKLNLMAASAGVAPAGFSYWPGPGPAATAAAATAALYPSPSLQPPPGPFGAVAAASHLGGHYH", "settings": "protein: recombinant; tags: N-terminal GST; dsDNA, one strand shown", "method_in_brief": "(§1)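 Human transcription factors were made in yeast as GST fusions, captured on glutathione beads and barcoded with DNA. With a tag-only sample included, the pool was incubated with 200 nmole of a random double-stranded 16-mer DNA library in Tris/NaCl/DTT/glycerol buffer at room temperature for 30 min, then crosslinked with 0.1% formaldehyde after washing, ligated by proximity, amplified and sequenced. For binding signal, each hexamer's read frequency for a factor is divided by its frequency for the tag-only sample.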"}, "[2]": {"target": "ETV5 (Homo sapiens, UniProt P41161 1-510)", "sequence (P41161 whole entry)": "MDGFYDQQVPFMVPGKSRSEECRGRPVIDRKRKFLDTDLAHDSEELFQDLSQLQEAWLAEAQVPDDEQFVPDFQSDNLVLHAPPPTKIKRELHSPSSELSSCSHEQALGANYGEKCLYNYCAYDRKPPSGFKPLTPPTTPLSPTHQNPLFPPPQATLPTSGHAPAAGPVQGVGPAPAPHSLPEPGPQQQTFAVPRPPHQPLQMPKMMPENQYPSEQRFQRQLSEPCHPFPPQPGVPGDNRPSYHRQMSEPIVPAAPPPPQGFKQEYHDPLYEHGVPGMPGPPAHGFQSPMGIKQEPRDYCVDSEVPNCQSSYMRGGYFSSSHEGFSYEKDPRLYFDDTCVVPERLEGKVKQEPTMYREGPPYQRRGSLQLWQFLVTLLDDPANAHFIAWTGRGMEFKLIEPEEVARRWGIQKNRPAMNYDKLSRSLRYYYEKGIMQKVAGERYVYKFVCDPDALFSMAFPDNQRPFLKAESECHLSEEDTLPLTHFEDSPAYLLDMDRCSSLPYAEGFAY", "settings": "protein: recombinant; tags: N-terminal GST; dsDNA, one strand shown", "method_in_brief": "as §1"}, "[3]": {"target": "HSF1 (Homo sapiens, UniProt Q00613 1-529)", "sequence (Q00613 whole entry)": "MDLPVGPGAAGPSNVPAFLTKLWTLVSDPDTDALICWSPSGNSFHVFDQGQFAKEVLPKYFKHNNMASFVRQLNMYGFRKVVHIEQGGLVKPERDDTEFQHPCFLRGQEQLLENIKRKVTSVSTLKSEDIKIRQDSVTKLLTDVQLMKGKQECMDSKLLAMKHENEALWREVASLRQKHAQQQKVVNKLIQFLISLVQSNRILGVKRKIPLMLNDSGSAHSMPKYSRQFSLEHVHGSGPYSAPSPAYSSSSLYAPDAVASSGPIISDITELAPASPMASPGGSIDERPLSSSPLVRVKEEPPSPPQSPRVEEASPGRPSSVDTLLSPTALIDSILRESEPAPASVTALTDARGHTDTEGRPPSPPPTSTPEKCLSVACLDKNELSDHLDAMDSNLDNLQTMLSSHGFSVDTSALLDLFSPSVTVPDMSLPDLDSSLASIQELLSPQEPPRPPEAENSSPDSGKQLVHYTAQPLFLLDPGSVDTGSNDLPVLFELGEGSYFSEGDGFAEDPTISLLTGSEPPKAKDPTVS", "settings": "protein: recombinant; tags: N-terminal GST; chain copies: 3; dsDNA, one strand shown", "method_in_brief": "as §1"}, "[4]": {"target": "T2, SPIC (Homo sapiens, UniProt Q8N5J4 1-248)", "T2 sequence": "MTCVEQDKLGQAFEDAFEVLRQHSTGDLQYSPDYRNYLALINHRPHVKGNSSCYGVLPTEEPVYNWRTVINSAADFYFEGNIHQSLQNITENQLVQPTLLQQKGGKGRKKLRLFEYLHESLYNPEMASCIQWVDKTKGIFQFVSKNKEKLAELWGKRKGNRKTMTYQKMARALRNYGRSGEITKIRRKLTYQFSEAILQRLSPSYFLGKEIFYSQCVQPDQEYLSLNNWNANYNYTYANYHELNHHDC", "settings": "protein: recombinant; tags: N-terminal GST; dsDNA, one strand shown", "method_in_brief": "as §1"}, "[5]": {"target": "ELF4 (Homo sapiens, UniProt Q99607 1-663)", "sequence (Q99607 whole entry)": "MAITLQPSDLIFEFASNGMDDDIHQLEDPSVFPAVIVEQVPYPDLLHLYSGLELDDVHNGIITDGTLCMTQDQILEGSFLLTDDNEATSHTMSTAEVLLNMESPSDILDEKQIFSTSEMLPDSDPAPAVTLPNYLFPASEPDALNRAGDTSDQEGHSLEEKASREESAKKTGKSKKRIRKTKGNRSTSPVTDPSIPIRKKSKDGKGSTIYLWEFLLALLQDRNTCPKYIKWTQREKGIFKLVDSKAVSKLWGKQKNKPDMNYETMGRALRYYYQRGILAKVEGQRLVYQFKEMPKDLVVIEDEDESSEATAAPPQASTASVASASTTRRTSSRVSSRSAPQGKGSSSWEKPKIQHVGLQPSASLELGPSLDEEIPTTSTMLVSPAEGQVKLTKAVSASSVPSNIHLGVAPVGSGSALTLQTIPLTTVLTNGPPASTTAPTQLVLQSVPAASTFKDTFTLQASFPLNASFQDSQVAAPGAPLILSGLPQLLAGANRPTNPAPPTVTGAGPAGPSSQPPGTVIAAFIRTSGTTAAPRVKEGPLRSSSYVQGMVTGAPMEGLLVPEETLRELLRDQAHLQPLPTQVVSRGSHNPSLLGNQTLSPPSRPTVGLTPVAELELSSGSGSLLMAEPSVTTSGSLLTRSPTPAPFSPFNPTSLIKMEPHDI", "settings": "protein: recombinant; tags: N-terminal GST; dsDNA, one strand shown", "method_in_brief": "as §1"}, "[6]": {"target": "T3, ELK4 (Homo sapiens, UniProt P28324-2 1-405)", "T3 sequence": "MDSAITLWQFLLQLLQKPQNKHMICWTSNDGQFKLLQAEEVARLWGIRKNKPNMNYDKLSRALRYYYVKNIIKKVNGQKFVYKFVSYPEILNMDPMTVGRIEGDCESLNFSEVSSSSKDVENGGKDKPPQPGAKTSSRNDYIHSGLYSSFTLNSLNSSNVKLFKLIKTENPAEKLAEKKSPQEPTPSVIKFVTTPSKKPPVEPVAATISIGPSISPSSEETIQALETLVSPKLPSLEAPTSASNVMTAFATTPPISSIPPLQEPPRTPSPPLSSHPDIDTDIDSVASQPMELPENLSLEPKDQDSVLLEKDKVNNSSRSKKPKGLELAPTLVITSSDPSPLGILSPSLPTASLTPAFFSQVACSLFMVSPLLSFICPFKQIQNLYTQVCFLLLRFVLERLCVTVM", "settings": "protein: recombinant; tags: N-terminal GST; dsDNA, one strand shown", "method_in_brief": "as §1"}, "[7]": {"target": "T4, ETV2 (Homo sapiens, UniProt O00321 1-342)", "T4 sequence": "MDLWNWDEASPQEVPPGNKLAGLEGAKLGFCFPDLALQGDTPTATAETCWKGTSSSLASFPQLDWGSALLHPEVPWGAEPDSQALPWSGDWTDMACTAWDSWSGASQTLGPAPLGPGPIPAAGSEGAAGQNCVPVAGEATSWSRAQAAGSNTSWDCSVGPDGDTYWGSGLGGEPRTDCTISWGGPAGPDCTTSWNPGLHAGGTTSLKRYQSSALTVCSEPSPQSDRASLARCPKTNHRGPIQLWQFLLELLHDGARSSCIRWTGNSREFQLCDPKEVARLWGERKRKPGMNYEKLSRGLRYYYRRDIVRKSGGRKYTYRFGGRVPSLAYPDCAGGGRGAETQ", "settings": "protein: recombinant; tags: N-terminal GST; dsDNA, one strand shown", "method_in_brief": "as §1"}, "[8]": {"target": "T5, ELF3 (Homo sapiens, UniProt P78545 1-371)", "T5 sequence": "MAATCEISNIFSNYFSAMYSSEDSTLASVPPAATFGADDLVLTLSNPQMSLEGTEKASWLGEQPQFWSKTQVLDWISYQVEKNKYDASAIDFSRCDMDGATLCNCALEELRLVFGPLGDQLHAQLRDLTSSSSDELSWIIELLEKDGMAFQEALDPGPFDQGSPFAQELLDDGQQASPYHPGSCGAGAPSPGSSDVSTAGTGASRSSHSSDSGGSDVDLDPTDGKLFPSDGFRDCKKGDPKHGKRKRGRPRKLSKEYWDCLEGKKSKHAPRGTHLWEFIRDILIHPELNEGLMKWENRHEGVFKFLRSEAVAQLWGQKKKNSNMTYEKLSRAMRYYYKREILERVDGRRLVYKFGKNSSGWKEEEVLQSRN", "settings": "protein: recombinant; tags: N-terminal GST; dsDNA, one strand shown", "method_in_brief": "as §1"}, "[9]": {"target": "CRX (Homo sapiens, UniProt O43186 1-299)", "sequence (O43186 whole entry)": "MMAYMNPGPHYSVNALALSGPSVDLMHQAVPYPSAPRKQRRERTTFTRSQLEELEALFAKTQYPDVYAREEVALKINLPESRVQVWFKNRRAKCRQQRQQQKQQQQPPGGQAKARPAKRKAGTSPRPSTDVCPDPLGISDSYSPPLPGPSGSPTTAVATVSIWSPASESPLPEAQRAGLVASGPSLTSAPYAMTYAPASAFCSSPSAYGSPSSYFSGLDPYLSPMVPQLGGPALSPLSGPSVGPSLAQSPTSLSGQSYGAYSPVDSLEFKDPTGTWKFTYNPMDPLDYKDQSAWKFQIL", "settings": "protein: recombinant; tags: N-terminal GST; dsDNA, one strand shown", "method_in_brief": "as §1"}, "[10]": {"target": "ETV1 (Homo sapiens, UniProt P50549 1-477)", "sequence (P50549 whole entry)": "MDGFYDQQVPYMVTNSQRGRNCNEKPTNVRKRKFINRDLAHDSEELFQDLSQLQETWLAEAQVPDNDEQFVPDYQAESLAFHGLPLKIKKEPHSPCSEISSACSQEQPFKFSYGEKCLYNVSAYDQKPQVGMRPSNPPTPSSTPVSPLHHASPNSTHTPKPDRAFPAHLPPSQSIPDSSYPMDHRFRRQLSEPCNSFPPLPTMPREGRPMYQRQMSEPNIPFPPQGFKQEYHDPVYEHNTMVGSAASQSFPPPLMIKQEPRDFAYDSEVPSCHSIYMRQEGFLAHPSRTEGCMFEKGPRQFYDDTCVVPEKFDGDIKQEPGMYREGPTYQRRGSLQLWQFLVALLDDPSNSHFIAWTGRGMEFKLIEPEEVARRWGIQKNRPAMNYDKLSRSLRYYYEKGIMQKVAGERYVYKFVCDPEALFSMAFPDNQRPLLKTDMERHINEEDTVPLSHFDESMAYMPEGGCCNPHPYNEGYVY", "settings": "protein: recombinant; tags: N-terminal GST; dsDNA, one strand shown", "method_in_brief": "as §1"}},
  "data": [
    {"sequence": "CCCACT", "values": [
      {"measurement": "binding signal", "setting": "[1]", "result": "1.5 fold enrichment (6-mer frequency, TF over GST control)"},
      {"measurement": "binding signal", "setting": "[2]", "result": "1.33 fold enrichment (6-mer frequency, TF over GST control)"},
      {"measurement": "binding signal", "setting": "[3]", "result": "1.07 fold enrichment (6-mer frequency, TF over GST control)"},
      {"measurement": "binding signal", "setting": "[4]", "result": "1.27 fold enrichment (6-mer frequency, TF over GST control)"},
      {"measurement": "binding signal", "setting": "[5]", "result": "1.43 fold enrichment (6-mer frequency, TF over GST control)"},
      {"measurement": "binding signal", "setting": "[6]", "result": "1.24 fold enrichment (6-mer frequency, TF over GST control)"},
      {"measurement": "binding signal", "setting": "[7]", "result": "1.37 fold enrichment (6-mer frequency, TF over GST control)"},
      {"measurement": "binding signal", "setting": "[8]", "result": "1.18 fold enrichment (6-mer frequency, TF over GST control)"},
      {"measurement": "binding signal", "setting": "[9]", "result": "1.14 fold enrichment (6-mer frequency, TF over GST control)"},
      {"measurement": "binding signal", "setting": "[10]", "result": "1.34 fold enrichment (6-mer frequency, TF over GST control)"}
    ]}
  ]
}
